# Measurements from PubChem BioAssay (NCATS).
# Results filed as inconclusive are left out. Unmarked numbers belong to inactive results. Active and inactive are the calls of the source. Calls come from the whole dose curve.
# Assay: Primary qHTS for Vero E6 cytotoxicity: counterscreen for inhibitors of SARS-S pseudo-typed particle cell entry (AID 1479150)
# Conditions: cell viability; series mostly up to 57.1 µM; activity change, negative = cytotoxicity: at the top concentration
# % is set by controls: 0 for no effect and ±100 for the full control effect.
SMILES,outcome,"activity change, negative = cytotoxicity"
CC1(C)C2CC[C@]3(C)C(C(=O)C=C4[C@@H]5C[C@@](C)(C(=O)O)CC[C@]5(C)CC[C@]43C)[C@@]2(C)CC[C@@H]1O (some centres not stated),inactive,–
Cn1cc(OCC(O)CNC(C)(C)C)c2ccccc2c1=O (configuration not stated),inactive,–
CCC(=C(CC)c1ccc(OP(=O)(O)O)cc1)c1ccc(OP(=O)(O)O)cc1,–,-3.89% [at 0.573 µM]
CC1(C)S[C@H]2[C@H](NC(=O)[C@@H](N)c3ccc(O)cc3)C(=O)N2[C@H]1C(=O)O,–,-7.43%
CCN1CCN(C(=O)N[C@@H](C(=O)N[C@]2(OC)C(=O)N3C(C(=O)O)=C(CSc4nnnn4C)CS[C@@H]32)[C@H](C)O)C(=O)C1=O,–,-7.11%
Cc1onc(-c2c(F)cccc2Cl)c1C(=O)N[C@@H]1C(=O)N2[C@@H]1SC(C)(C)[C@H]2C(=O)O,inactive,–
OCC1OC(c2ccc(Cl)c(Cc3ccc(OC4CCOC4)cc3)c2)C(O)C(O)C1O (configuration not stated),inactive,–
CC(=O)OCC1=C(C(=O)O)N2C(=O)[C@@H](NC(=O)CC#N)[C@H]2SC1,–,-6.93%
CC(OC(=O)OC1CCCCC1)OC(=O)C1=C(CSc2nnnn2CCN(C)C)CS[C@@H]2[C@H](NC(=O)Cc3csc(N)n3)C(=O)N12 (some centres not stated),inactive,–
[2H]N[C@@H](Cc1ccccc1)C(=O)N1CCC[C@H]1C(=O)N[C@@H](CCCNC(=N)N)C(=O)N1CCC[C@H]1C(=O)NCC(=O)NCC(=O)NCC(=O)NCC(=O)N[C@@H](CC(N)=O)C(=O)NCC(=O)N[C@@H](CC(=O)O)C(=O)N[C@@H](Cc1ccccc1)C(=O)N[C@@H](CCC(=O)O)C(=O)N[C@@H](CCC(=O)O)C(=O)N[C@H](C(=O)N1CCC[C@H]1C(=O)N[C@@H](CCC(=O)O)C(=O)N[C@@H](CCC(=O)O)C(=O)N[C@@H](Cc1ccc(O)cc1)C(=O)N[C@@H](CC(C)C)C(=O)O)[C@@H](C)CC,–,-0.847% [at 11.4 µM]
CN=C(NC)NCc1ccccc1,inactive,–
Cc1cc(Nc2ncc(Cl)c(Nc3ccccc3S(=O)(=O)C(C)C)n2)c(OC(C)C)cc1C1CCNCC1,inactive,–
CN(CCCCCCN(C)C(=O)Oc1ccc[n+](C)c1)C(=O)Oc1ccc[n+](C)c1,–,4.36%
CO[C@@H]1[C@@H](O[C@@H]2O[C@H](C)[C@@H](O[C@H]3C[C@@](C)(O)[C@H](O)[C@H](C)O3)[C@H](N(C)C)[C@H]2O)[C@@H](CC=O)C[C@@H](C)[C@@H](O[C@H]2CC[C@H](N(C)C)[C@@H](C)O2)/C=C/C=C/C[C@H](C)OC(=O)C[C@H]1O,inactive,–
CO[C@H]1C[C@@H]2CC[C@@H](C)[C@@](O)(O2)C(=O)C(=O)N2CCCC[C@H]2C(=O)O[C@H]([C@H](C)C[C@@H]2CC[C@@H](OCCO)[C@H](OC)C2)CC(=O)[C@H](C)/C=C(/C)[C@@H](O)[C@@H](OC)C(=O)[C@H](C)C[C@H](C)\C=C/C=C\C=C/1C,–,-5.14% [at 26.4 µM]
C#C[C@]1(O)CCC2C3CCC4=C(CCC(=O)C4)C3CC[C@@]21C (some centres not stated),–,-20.2%
CCCCCCCCCCCCCCCCCC(=O)[O][Al],–,-0.388% [at 5.34 µM]
CC/C=C\C/C=C\C/C=C\C/C=C\C/C=C\CCCC(=O)O,–,-6.81%
O=S(=O)(O)Oc1ccc(C(c2ccc(OS(=O)(=O)O)cc2)c2ccccn2)cc1,–,-1.92%
CO/N=C(\C(=O)N[C@@H]1C(=O)N2C(C(=O)O)=C(CSc3nnnn3C)CS[C@H]12)c1csc(N)n1,–,1.67%
CN1CCc2nc(C(=O)N[C@@H]3C[C@@H](C(=O)N(C)C)CC[C@@H]3NC(=O)C(=O)Nc3ccc(Cl)cn3)sc2C1,inactive,–
NCCCC[C@H](NC(=O)[C@@H]1CCCN1C(=O)[C@@H]1CSSC[C@H](N)C(=O)N[C@@H](Cc2ccc(O)cc2)C(=O)N[C@@H](Cc2ccccc2)C(=O)N[C@@H](CCC(N)=O)C(=O)N[C@@H](CC(N)=O)C(=O)N1)C(=O)NCC(N)=O,–,-5.32%
C[C@@H](O)[C@H]1C(=O)N2C(C(=O)O)=C(S[C@@H]3CN[C@H](C(=O)Nc4cccc(C(=O)O)c4)C3)[C@H](C)[C@H]12,–,4.47%
CO[C@H]1/C=C\O[C@@]2(C)Oc3c(C)c(O)c4c(O)c(c(/C=N/N5CCN(C6CCCC6)CC5)c(O)c4c3C2=O)NC(=O)/C(C)=C\C=C/[C@H](C)[C@H](O)[C@@H](C)[C@@H](O)[C@@H](C)[C@H](OC(C)=O)[C@@H]1C,inactive,–
O=C(O)[C@@H]1CCCN1,inactive,–
O[C@@H]1[C@@H](O)[C@@H](O)OC[C@@H]1O,–,-2.11% [at 171 µM]
CCCCCCCCCCCCCC(=O)OCC(COP(=O)([O-])OCC[N+](C)(C)C)OC(=O)CCCCCCCCCCCCC (configuration not stated),inactive,–
